Reference: PubChem BioAssay (EPA / NIEHS)
Active and inactive are the calls of the source. The calls were made as follows: active = hit-call score of the fitted dose curve at least 0.9, where 1 is the maximum; inactive = score below 0.9.

Assay: CCTE_Harrill_HTTr_Apoptosis_MCF7: CCTE's 6-hour Apoptosis Assessment for the High-Throughput Transcriptomics (HTTr) Platform, in MCF-7 cells cultured in DMEM + 10% fetal bovine serum, Harrill Lab (AID 2284011)
Outline: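 High-content imaging of CellEvent Caspase 3/7 Green signal follows a six-hour exposure, with eight concentrations per chemical. MCF-7 cells grown in DMEM plus 10% fetal bovine serum; activity fitted in both directions against DMSO.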

Q: For O=C(O)C1(c2ccc3c(c2)OC[C@H](Cc2ccc(-c4ccccc4)cc2)[C@H]3O)CCCC1, which outcome is on record?
A: Its outcome is “inactive”.

Q: For OCCCCO, which outcome is on record?
A: The outcome was “inactive”.

Q: Which outcome does the source give for N#Cc1cccnc1 here?
A: The outcome was “inactive”.

Q: Which outcome does the source give for Clc1cnc(Oc2ccc(Oc3ncc(Cl)cc3Cl)cc2)c(Cl)c1 here?
A: The outcome was “inactive”.

Q: With COCCl as the compound, how does the outcome read?
A: Its outcome is “inactive”.

Q: For COc1ccccc1N, which outcome is on record?
A: Its outcome is “inactive”.

Q: With CC(C)(C)c1ccc(CCOc2ncnc3ccccc23)cc1 as the compound, how does the outcome read?
A: Its outcome is “inactive”.

Q: For COc1nn(C(=O)NS(=O)(=O)c2ccccc2OC(F)(F)F)c(=O)n1C, which outcome is on record?
A: Its outcome is “inactive”.

Q: Which outcome does the source give for C[C@@H]1O[C@@H](O[C@H]2C[C@@H](O)[C@]3(CO)[C@H]4[C@H](O)C[C@]5(C)[C@@H](C6=CC(=O)OC6)CC[C@]5(O)[C@@H]4CC[C@]3(O)C2)[C@H](O)[C@H](O)[C@H]1O here?
A: The outcome was “inactive”.

Q: Which outcome does the source give for CCOC(=O)OC1=C(c2cc(C)ccc2C)C(=O)NC12CCC(OC)CC2 (stereo not drawn) here?
A: The outcome was “inactive”.

Q: With CCCCOC(=O)COC(=O)c1ccccc1C(=O)OCCCC as the compound, how does the outcome read?
A: Its outcome is “inactive”.

Q: For CCOP(=O)(OCC)OC(=CCl)c1ccc(Cl)cc1Cl, which outcome is on record?
A: Its outcome is “inactive”.

Q: Which outcome does the source give for Cc1cc(C(F)(C(F)(F)F)C(F)(F)F)ccc1NC(=O)c1cccc(I)c1C(=O)NC(C)(C)CS(C)(=O)=O here?
A: Its outcome is “inactive”.

Q: For CC(O)(CS(=O)(=O)c1ccc(F)cc1)C(=O)Nc1ccc(C#N)c(C(F)(F)F)c1 (stereo not drawn), which outcome is on record?
A: Its outcome is “inactive”.

Q: Which outcome does the source give for CN(C)C(=S)S here?
A: The outcome was “inactive”.

Q: For Oc1ccc(Cc2ccc(O)cc2)cc1, which outcome is on record?
A: Its outcome is “inactive”.

Q: Which outcome does the source give for CC1(C)[C@H](C(=O)O[C@H](C#N)c2cccc(Oc3ccccc3)c2)[C@@H]1/C=C(\Cl)C(F)(F)F here?
A: The outcome was “inactive”.

Q: Which outcome does the source give for CS(=O)(=O)c1ccc(C(=O)C2C(=O)CCCC2=O)c(Cl)c1COCC(F)(F)F here?
A: Its outcome is “inactive”.
